Measurements taken from PubChem BioAssay (EPA / NIEHS).
Active and inactive are the calls of the source. How the source made its calls: active means hit-call score of the fitted dose curve at least 0.9, where 1 is the maximum; inactive means score below 0.9.

Read-out: Transforming growth factor beta 1 (TGFb1), TGFB1 (gene 7040)
Test: BSK_KF3CT_TGFb1: BioMAP Diversity Plus: KF3CT Assay for Transforming growth factor beta 1 (TGFb1) Biomarker Activity (AID 2283072)
Conditions: primary human keratinocytes with fibroblasts; actives raise or lower the signal
Procedure: BSK_KF3CT is a cell-based, multiplexed-readout assay that uses keratinocytes and foreskin fibroblasts, a human skin primary cell co-culture, with measurements taken at 24 hours after chemical dosing in a 96-well plate.BSK_KF3CT_TGFb1 is an assay component measured in the BSK_KF3CT assay. It measures TGF-b1 antibody related to regulation of gene expression using ELISA technology.Data from the assay component BSK_KF3CT_TGFb1 was analyzed into 1 assay endpoint. This assay endpoint, BSK_KF3CT_TGFb1, was analyzed with bidirectional fitting relative to DMSO as the negative control and baseline of activity. Using a type of binding reporter, gain or loss-of-signal activity can be used to understand changes in the signaling as they relate to the gene TGFB1. Furthermore, this assay endpoint can be referred to as a primary readout, because this assay has produced multiple assay endpoints where this one serves a signaling function. To generalize the intended target to other relatable targets, this assay endpoint is annotated to the growth factor intended target family, where the subfamily is transforming growth factor beta.
The levels of cell surface (or secreted, indicated by the prefix "s") biomarker endpoints were measured by ELISA. Overt cytotoxicity to cells in confluent adherent cultures (all systems other than the BT system) was assessed by measuring total protein levels using sulforhodamine B (SRB) staining in parallel cultures at the time of biomarker measurements, indicated as SRB endpoints. For proliferation assays for adherent cell types, individual cell types are cultured at sub-confluence and relative cell numbers quantified by SRB staining at time points optimized for each system (48 h: 3C and CASM3C systems; 72 h: BT and HDF3CGF systems; 96 h: SAg system). SRB was performed by staining cells with 0.1% SRB after fixation with 10% TCA and reading wells at 560 nm.Viability and proliferation of PBMC (T cells) was quantified by Alamar Blue reduction for the SAg and BT systems. For PBMC viability (referred to as PBMC Cytotoxicity within the assay endpoint names), cells were plated (75,000/well in a 96-well plate) and then chemical samples added for 1 h before addition of activators, SEB and TSST-1 (20 ng/mL final concentration each). Cells were incubated for 90 h. Then, Alamar Blue (20 uL/well) (Invitrogen, Cat DAL1100) was added for 6 h, and the plates were read with a fluorescence microplate reader at 546/580 nm (excitation/emission). For PBMC proliferation, cells were plated and activated as above but incubated for only 16 h prior to addition of Alamar Blue. Plates were read after 6 h.

Row | SMILES | outcome | AC50
1 | CNC(=O)Oc1cccc2ccccc12 | inactive | –
2 | CN=C=S | inactive | –
3 | O=C(O)c1c(Cl)ccc2cc(Cl)cnc12 | inactive | –
4 | COC(=O)c1c(C(F)F)nc(C(F)(F)F)c(C2=NCCS2)c1CC(C)C | inactive | –
5 | CCSC(=O)N1CCCCCC1 | inactive | –
6 | OC(c1ccc(Cl)cc1)(c1ccc(Cl)cc1)C(Cl)(Cl)Cl | – | 9.69 µM (active)
7 | Cc1nc(N(C)C)nc(OC(=O)N(C)C)c1C | inactive | –
8 | CC(C)Nc1nc(Cl)nc(NC(C)C)n1 | inactive | –
9 | O=P(O)(O)CCCl | inactive | –
10 | COc1cc(OC)nc(NC(=O)NS(=O)(=O)c2ncccc2OCC(F)(F)F)n1 | inactive | –
11 | C=C(C)CN(CC)c1c([N+](=O)[O-])cc(C(F)(F)F)cc1[N+](=O)[O-] | inactive | –
12 | COCC(C)N(C(=O)CCl)c1c(C)csc1C (stereo not given) | inactive | –
13 | CCOc1cc(C(C)(C)C)ccc1C1COC(c2c(F)cccc2F)=N1 (stereo not given) | – | 33 µM (active)
14 | N#CN=C1SCCN1Cc1ccc(Cl)nc1 | inactive | –
15 | CC1(C)C(C=C(Cl)Cl)C1C(=O)OC(C#N)c1cccc(Oc2ccccc2)c1 (stereo not given) | inactive | –
16 | Cn1c(-c2ccccc2)cc(-c2ccccc2)[n+]1C | inactive | –
17 | Cc1ccc(N=CN(C)C=Nc2ccc(C)cc2C)c(C)c1 | inactive | –
18 | CC(C)=CC1C(C(=O)OCc2coc(Cc3ccccc3)c2)C1(C)C (stereo not given) | inactive | –
19 | CS(=O)(=O)c1ccc(C(=O)C2C(=O)CCCC2=O)c([N+](=O)[O-])c1 | inactive | –
20 | CCN(CC)c1nc(C)cc(OP(=S)(OC)OC)n1 | inactive | –

Row | SMILES | outcome | AC50
21 | COC(=O)NC(=S)Nc1ccccc1NC(=S)NC(=O)OC | inactive | –
22 | CCC(C)n1c(=O)[nH]c(C)c(Br)c1=O (stereo not given) | inactive | –
23 | CCNP(=S)(OC)O/C(C)=C/C(=O)OC(C)C (stereo not given) | inactive | –
24 | CC(C)C1(C)N=C(c2ncccc2C(=O)O)NC1=O (stereo not given) | inactive | –
25 | CCCCC(C#N)(Cn1cncn1)c1ccc(Cl)cc1 (stereo not given) | inactive | –
26 | CC1(C)CON(Cc2ccccc2Cl)C1=O | inactive | –
27 | CCCCC(O)(Cn1cncn1)c1ccc(Cl)cc1Cl (stereo not given) | inactive | –
28 | COc1cc(Cl)c(OC)cc1Cl | inactive | –
29 | CNC(=O)N(C)c1nnc(C(C)(C)C)s1 | inactive | –
30 | Cc1cc(C)nc(Nc2ccccc2)n1 | inactive | –
31 | CO/N=C(/C1=NOCCO1)c1ccccc1Oc1ncnc(Oc2ccccc2Cl)c1F | inactive | –
32 | Clc1nc(Cl)nc(Nc2ccccc2Cl)n1 | inactive | –
33 | COC(=O)NS(=O)(=O)c1ccc(N)cc1 | inactive | –
34 | CN/C(=N\[N+](=O)[O-])NCc1cnc(Cl)s1 | inactive | –
35 | Clc1cccc(C(Cl)(Cl)Cl)n1 | inactive | –
36 | N#Cc1c(Cl)cccc1Cl | inactive | –
37 | CCCN(CC)CC1COC2(CCC(C(C)(C)C)CC2)O1 (stereo not given) | inactive | –
38 | COP(=O)(OC)O/C(C)=C/C(=O)N(C)C | inactive | –
39 | COCc1cnc(C2=NC(C)(C(C)C)C(=O)N2)c(C(=O)O)c1 (stereo not given) | inactive | –
40 | CCCC(=NOCC)C1=C(O)CC(CC(C)SCC)CC1=O (stereo not given) | inactive | –
